Experimental findings from PubChem BioAssay (Tox21) are described below.

Several values for one entry are separate records, joined by “and”; a condition that tells them apart may be missing. Identical values can stand only once. Records with an inconclusive call do not appear. Activity calls are given as the source filed them. Unless noted, the call rests on the fitted dose curve.

The nature of experiment [1]: qHTS assay to identify small molecule agonists of the vitamin D receptor (VDR) signaling pathway - cell viability counter screen (AID 743224; active means well fitted curve in the direction sought with a large enough effect in the repeat runs; an effect the other way counts as inactive or inconclusive; further: nearly all actives have a fitted effect of over 50% in size; further: potency means the concentration at half of the fitted maximal effect). In outline: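 Counter screen for cytotoxicity: VDR-bla cells at 2,000 cells/well, 16 h compound exposure, then CellTiter-Glo luminescence after the beta-lactamase measurement.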
Experiment [2] in a line: qHTS assay to identify small molecule agonists of the NFkB signaling pathway - cell viability counter screen (AID 1159515). Further: nearly all actives have a fitted effect of over 55% in size. Further: potency means the concentration at half of the fitted maximal effect. The procedure, abridged: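 Counter screen run alongside the NFkB-bla agonist assay: ME-180 reporter cells exposed to compounds for 5 hr, then lysed with CellTiter-Glo in the same wells. Luminescence, read after 30 min, reflects viable cells.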
A short description of experiment [3]: qHTS assay to identify small molecule agonists of the endoplasmic reticulum stress response signaling pathway - cell viability counter screen (AID 1159517). Further: nearly all actives have a fitted effect of over 50% in size. Further: potency means the concentration at half of the fitted maximal effect. In outline: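 ESRE-bla HeLa cells (1,500/well) were plated overnight at 37 C and exposed to compounds for 5 hr. After the 2 hr beta-lactamase substrate read, CellTiter-Glo went into the same wells, and luminescence was read after 30 min at room temperature.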
A general note: Quantitative high-throughput screening tests each substance at several concentrations.

For experiment [4], the target named is Nuclear receptor ROR-gamma (Homo sapiens) (UniProt P51449). The experiment is described as follows: qHTS assay to identify small molecule antagonists of the retinoid-related orphan receptor gamma (ROR-gamma) signaling pathway (AID 1159521; active means well fitted curve in the direction sought with a large enough effect in the repeat runs; an effect the other way counts as inactive or inconclusive; further: nearly all actives have a fitted effect of over 50% in size; further: potency means the concentration at half of the fitted maximal effect). In outline:
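Decreased RORE-driven luciferase luminescence indicates antagonism. Tet-on RORγ CHO cells received compound, then 1 uM final doxycycline 2 h later; signal read after 16 h incubation.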

A short description of experiment [5]: qHTS assay to identify small molecule agonists of the AP-1 signaling pathway - cell viability counter screen (AID 1159525). Further: nearly all actives have a fitted effect of over 55% in size. Further: potency means the concentration at half of the fitted maximal effect. The procedure, abridged: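 Intracellular ATP by Cell Titer Glo luminescence (30 min, RT) in the same ME-180 AP-1-bla wells after the 5 h compound exposure at 37 °C. Normalised to tetra n-octyl ammonium bromide and DMSO controls.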
In experiment [6] the target is Retinoic acid receptor RXR-alpha (Homo sapiens) (UniProt P19793). The experiment is described as follows: qHTS assay to identify small molecule agonists of the RXR signaling pathway (AID 1159527). Further: nearly all actives have a fitted effect of over 35% in size. In outline: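 16 hr incubation of compound-treated RXR-alpha-UAS-bla HEK 293T cells (2% charcoal-stripped FBS, 37 C) preceded a 2 hr room-temperature LiveBLAzer FRET substrate step and blue/green fluorescence measurement.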
Retinoic acid receptor RXR-alpha (Homo sapiens), sequence (P19793 whole entry, looked up): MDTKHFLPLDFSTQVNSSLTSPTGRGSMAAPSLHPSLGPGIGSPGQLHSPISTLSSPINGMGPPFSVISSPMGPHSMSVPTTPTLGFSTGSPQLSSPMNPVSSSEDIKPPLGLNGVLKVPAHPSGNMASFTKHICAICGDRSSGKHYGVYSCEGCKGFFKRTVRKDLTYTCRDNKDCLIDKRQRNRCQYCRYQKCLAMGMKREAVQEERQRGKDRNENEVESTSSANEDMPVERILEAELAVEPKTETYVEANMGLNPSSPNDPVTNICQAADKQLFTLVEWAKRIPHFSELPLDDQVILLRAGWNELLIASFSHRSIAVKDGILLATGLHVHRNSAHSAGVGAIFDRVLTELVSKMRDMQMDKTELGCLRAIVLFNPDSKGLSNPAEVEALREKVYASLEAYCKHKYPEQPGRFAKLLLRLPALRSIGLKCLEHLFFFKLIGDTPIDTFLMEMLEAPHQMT

Experiment [7] in a line: qHTS assay to identify small molecule antagonists of the vitamin D receptor (VDR) signaling pathway - cell viability counter screen (AID 743225; active means well fitted curve in the direction sought with a large enough effect in the repeat runs; an effect the other way counts as inactive or inconclusive; further: nearly all actives have a fitted effect of over 50% in size; further: potency means the concentration at half of the fitted maximal effect). In outline: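 Parallel cytotoxicity test: VDR-UAS-bla HEK 293T, 3 nM (final) 1-alpha,25-dihydroxyvitamin D3 with test compound, 16 h, 37C. Endpoint is CellTiter-Glo luminescence in the same wells.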
The nature of experiment [8]: qHTS assay to identify small molecule antagonists of the retinoid-related orphan receptor gamma (ROR-gamma) signaling pathway - cell viability counter screen (AID 1159520; active means well fitted curve in the direction sought with a large enough effect in the repeat runs; an effect the other way counts as inactive or inconclusive; further: nearly all actives have a fitted effect of over 50% in size; further: potency means the concentration at half of the fitted maximal effect). The procedure, abridged:
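Cytotoxicity was read from cellular ATP (CellTiter-Glo luminescence) after 16 hr at 37 C with 1 uM doxycycline induction. The inducer was added 2 hr after compound transfer to Tet-on ROR gamma CHO cells.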

A short description of experiment [9]: qHTS assay to identify small molecule agonists of the AP-1 signaling pathway (AID 1159526).
Experiment [10] in a line: qHTS assay to identify small molecule agonists of the endoplasmic reticulum stress response signaling pathway (AID 1159516; active means well fitted activation curve with a large enough effect in the signal ratio in the repeat runs, not every such curve was filed as active; the % refers to the signal ratio). The procedure, abridged: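 For this screen, HeLa cells stably carrying beta-lactamase under the ER stress response element received test compounds, positive controls or DMSO for 5 hr at 37 C; B/G FRET substrate was then added and dual-wavelength emission recorded.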

As for `O=c1oc2ccccc2c(O)c1Cc1c(O)c2ccccc2oc1=O`, the Potency entry in experiment [1], in [2], in [3] and in experiment [5] was “inactive” each time. In addition, in experiment [4], the Potency was 7.5 µM (active). The outcome in experiment [6] was inactive.
Take `CC(=O)[O-].CC(=O)[O-].[Hg+2]`: the Potency in experiment [1] was 1.74 µM (active); in [7] it was 3.09 µM (active); in experiment [2] it was 0.871 µM (active); in experiment [3], 0.776 µM (active); in experiment [8], 1.22 µM (active); in experiment [5] it was 3.89 µM (active).
Take `CCC[CH2][Sn]([CH2]CCC)([CH2]CCC)[O]C(=O)c1ccccc1`: the Potency was 0.692 µM (active) in experiment [1]; 1.95 µM (active) in experiment [7]; 0.436 µM (active) in [2]; 4.9 µM (active) in experiment [3]; 0.686 µM (active) in experiment [8]; 1.23 µM (active) in [5].
For `Nc1ccc(Cc2ccc(N)c(Cl)c2)cc1Cl`, the Potency entry in experiment [2], in experiment [3] and in experiment [4] was “inactive” each time.
Consider `O=[N+]([O-])c1cc(C(F)(F)F)c(Cl)c([N+](=O)[O-])c1Cl`, for which the Potency was 12.3 µM (active) in experiment [1]; 21.9 µM (active) in experiment [7]; 54.9 µM (active) in experiment [2]; 12.3 µM (active) in experiment [3]; 27.3 µM (active) in experiment [8]; 6.11 µM (active) in experiment [4].
With `CN(C)C1CSSSC1`, the Potency entry in [1], in [7], in [2], in [3], in experiment [8] and in experiment [5] was “inactive” each time. Further, the Potency result in [9] was “inactive”.
Take `CCCCCCCCCC[N+](C)(C)CCCCCCCCCC`: the Potency was 19.5 µM (active) in experiment [1]; 54.9 µM (active) in experiment [2]; 54.9 µM (active) in experiment [3]; 21.7 µM (active) in [4]; 34.7 µM (active) in experiment [5].
`C[C@]12CC[C@@H]3c4ccc(OC(=O)N(CCCl)CCCl)cc4CC[C@H]3[C@@H]1CC[C@@H]2O`: the Potency result in [1], in [2], in experiment [3], in experiment [8] and in experiment [5] was “inactive” throughout. In [6], the molecule was classed as inactive.
As to `c1ccc2cc3c(cc2c1)-c1cccc2cccc-3c12`, the Potency entry in experiment [1], in experiment [2], in experiment [3], in [8] and in [5] was “inactive” throughout.
Turning to `FC(Cl)(Cl)Cl`, the Potency result in experiment [1], in experiment [7], in [10], in experiment [3], in experiment [8] and in experiment [4] was “inactive” throughout. Besides, the Potency result in [5] and in experiment [9] was “inactive” in each case. Moreover, the outcome in [6] was inactive.
Turning to `CC(C)CCCCCOC(=O)c1ccccc1C(=O)OCCCCCC(C)C`, the Potency entry in experiment [1], in experiment [7], in [10], in experiment [3], in experiment [8] and in experiment [4] was “inactive” in each case. Besides, the Potency result in [5] and in [9] was “inactive” in each case.
For `CCCCCCCCCCCCBr`, the Potency result in [1], in experiment [10], in [3], in experiment [8], in experiment [4] and in [5] was “inactive” throughout. Besides, the Potency entry in experiment [9] was “inactive”.
Consider `O=C(O)COc1nc(Cl)c(Cl)cc1Cl`, for which the Potency result in experiment [10], in experiment [3], in [8], in experiment [5] and in experiment [9] was “inactive” each time.
In the case of `CCN(CC)c1c([N+](=O)[O-])cc(C(F)(F)F)c(N)c1[N+](=O)[O-]`, the Potency result in experiment [1], in [7] and in [2] was “inactive” in each case. The Potency in [4] is 27.3 µM (active).
Regarding `N#CCCSCCC#N`, the Potency result in experiment [1], in experiment [10], in [3], in experiment [8], in experiment [5] and in [9] was “inactive” throughout. Besides, in experiment [6], the molecule was classed as inactive.
`CN(C)CCc1c[nH]c2ccc(O)cc12`: the Potency entry in [7], in experiment [10], in experiment [3], in [8], in experiment [4] and in experiment [5] was “inactive” in each case. Also, in experiment [9], the Potency entry is “inactive”.
For `CN(C)CCc1c[nH]c2cccc(O)c12`, the Potency entry in experiment [10], in experiment [3], in experiment [8], in experiment [4] and in [5] was “inactive” in each case.
As to `O=C(O)c1cc[c]([Hg][Cl])cc1`, the Potency in [1] was 24.5 µM (active); in [8] it was 24.3 µM (active); in experiment [4], 4.86 µM (active). Also, the Potency result in [10] and in experiment [3] was “inactive” throughout.
Turning to `CCCCCCCCCBr`, the Potency result in experiment [1], in experiment [7], in experiment [10], in experiment [3], in experiment [8] and in experiment [4] was “inactive” each time. Moreover, the Potency result in experiment [5] and in experiment [9] was “inactive” in each case.
With `CCCN(CC)CC1COC2(CCC(C(C)(C)C)CC2)O1` (stereo not drawn), the Potency entry in experiment [1], in [7], in [10], in experiment [3], in experiment [8] and in experiment [4] was “inactive” in each case. In addition, the Potency entry in experiment [5] and in [9] was “inactive” each time. Moreover, in experiment [6], the molecule was called inactive.
On to `Oc1cc(Cl)c(Cl)c(Cl)c1`, for which the Potency is 36.9 µM (active) in experiment [1], 41.4 µM (active) in experiment [7] and 29.1 µM (active) in [4]. Further, the Potency entry in experiment [2] is “inactive”.
With `c1ccc(OCC2CO2)cc1` (stereo not drawn), the Potency result in [7], in [10], in experiment [3], in experiment [8], in experiment [4] and in experiment [5] was “inactive” each time. Also, in [9], the Potency entry was “inactive”.
For `O=C(O)C1C2CCC(O2)C1C(=O)O` (stereo not drawn), the Potency entry in experiment [1], in experiment [10], in experiment [3], in [5] and in [9] was “inactive” in each case. In addition, the Potency was 44.5 µM (active) in experiment [8]; 13.9 µM (active) and 12.5 µM (active) in [4]. Also, the call in experiment [6] was inactive.
